ERG Ets-DNA blk = blocks human ERG Ets domain binding to DNA; P11308; fluorescence polarization, His-ERG Ets domain / labelled DNA; Potency, µM (doses to about 76.9 µM), without a hit: at the top dose FP activity, negative = inhibition, most hits filed as inhibitors; hit rate 0.028% among 370,000; AID 624246; active means well fitted inhibition curve with a large enough effect in the polarisation, with a control signal flat; inconclusive means small, poorly fitted or top-dose-only effect, or effect the other way, or a change in a side signal; inactive means no such curve, though single readings can be large or run the other way; the % refers to the polarisation;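 further: polarization taken with two DNA probes labelled with fluorescein and Texas red; % of control where 0% means no effect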
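His-tagged ERG Ets domain (1 uM in the protein solution; 300mM KCl, 50mM Tris-HCl, 1mM EDTA, 1mM DTT, pH 7.5) received compound, then a probe mix of 5 nM fluorescein-DNA and 100nM Texas-615-DNA. Fluorescence polarization was read for both dyes.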
WRN inhibitor = blocks human WRN helicase; WRN helicase unwinding, fluorescent forked duplex, kinetic; Potency, µM (series often up to 114 µM), for the others: at the top dose activity change, negative = inhibition, usual class: inhibitors; hit rate 0.46% among 360,000; AID 651768; further: on the % scale 0 is the no-effect control and ±100 the full control effect; nearly all actives have a fitted effect of over 55% in size
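Fluorescence dequenching readout, ex 525 nm/em 598 nm, kinetic mode: forked duplex DNA (100 nM final) with adjacent fluorophore and quencher unwound by WRN (20 nM final) with 2 mM ATP. Compound preincubation 15 min, room temperature.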
APE1 inh = APE1 (human) endonuclease inhibition; Potency, µM (doses to about 65.8 µM), for inactives: top-dose activity change, negative = inhibition, actives largely listed as inhibitors; hit rate 0.35% among 350,000; recombinant APE1, TAMRA/BHQ-2 abasic DNA cleavage fluorescence;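 further: plate controls were vehicle for no effect and reference inhibitor for full effect; nearly all actives have a fitted effect of over 55% in size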
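Measures dequenching upon AP-site incision of a 5'-TAMRA/3'-BHQ-2 THF-containing duplex, 50 nM; human APE1 0.75 nM after 15 min room-temperature exposure to compound; kinetic three-point read at one-minute spacing.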
KAT2A inh = GCN5L2 (KAT2A) acetyltransferase inhibition; Q92830; AID 504327; Potency, µM (highest dose often 58.9 µM), inactives show at the highest dose activity change, negative = inhibition, actives largely listed as inhibitors; GCN5L2 HAT assay, ThioGlo1 CoA-SH fluorescence; hit rate 0.21% among 390,000; further: on the % scale 0 is the no-effect control and ±100 the full control effect
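Enzyme at 20nM final was mixed with library compounds for 15 min at room temperature. Peptide H3(1-25) at 75uM, acetyl-CoA at 70uM and ThioGlo1 at 50uM were then added. Plates were read immediately and after 20 min (Ex340nm/Em540nm).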
RECQ1 inh-1 = inhibitors of human RECQ1 DNA helicase; RECQ1 DNA unwinding, red fluorescence kinetic read; AID 2549; P46063; hit rate 0.54% among 240,000; Potency, µM (series often up to 57.3 µM), inactives show at the highest dose activity, negative = inhibition, usual class: inhibitors;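 further: plate controls were vehicle for no effect and no enzyme for full effect; nearly all actives have a fitted effect of over 30% in size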
Target sequence (P46063 whole entry, looked up): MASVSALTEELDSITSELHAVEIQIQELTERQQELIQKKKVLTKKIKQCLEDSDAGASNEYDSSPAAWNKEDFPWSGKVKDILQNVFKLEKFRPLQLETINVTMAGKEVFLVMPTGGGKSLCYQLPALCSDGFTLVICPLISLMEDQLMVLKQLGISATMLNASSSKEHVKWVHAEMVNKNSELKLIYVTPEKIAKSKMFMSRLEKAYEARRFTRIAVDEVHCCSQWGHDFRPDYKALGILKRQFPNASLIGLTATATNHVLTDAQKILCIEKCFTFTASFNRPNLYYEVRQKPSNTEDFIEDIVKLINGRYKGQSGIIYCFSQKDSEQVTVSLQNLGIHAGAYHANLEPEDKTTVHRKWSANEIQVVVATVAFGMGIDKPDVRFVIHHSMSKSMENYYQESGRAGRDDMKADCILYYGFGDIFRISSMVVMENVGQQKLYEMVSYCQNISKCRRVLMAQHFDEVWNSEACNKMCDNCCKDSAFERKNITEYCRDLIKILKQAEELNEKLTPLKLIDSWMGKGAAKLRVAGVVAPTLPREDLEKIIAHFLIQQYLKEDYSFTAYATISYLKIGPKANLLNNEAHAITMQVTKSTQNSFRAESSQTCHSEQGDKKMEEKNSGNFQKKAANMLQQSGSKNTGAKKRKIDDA
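50 nM RECQ1T1 preincubated 15 min with compound in Tris pH 8.0 buffer with MgCl2, DTT, Tween-20 and 2.5 ug/ml poly(dI-dC); started with 200 nM TAMRA/BHQ-2 forked duplex and 2 mM ATP. Unwinding read as fluorescence (525/598 nm), two reads 2 h apart.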
BLM inh = Bloom syndrome helicase (human) inhibition | P54132 | recombinant BLM DNA unwinding, fluorescence dequenching | Potency, µM (top dose mostly 56.1 µM), for the others: at the top dose activity change, negative = inhibition, actives largely listed as inhibitors | hit rate 0.2% among 350,000 | AID 2528;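 further: plate controls were vehicle for no effect and no enzyme for full effect; nearly all actives have a fitted effect of over 35% in size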
RECQ1 conf = confirmation of human RECQ1 helicase inhibitors. shares compounds with RECQ1 inh-1. RECQ1 helicase DNA unwinding, fluorescence. Potency, µM (titrated, usually from 229 µM), for inactives: at the top dose activity change, negative = inhibition, actives largely listed as inhibitors. hit rate 28% among 610. AID 2708; further: on the % scale 0 is the no-effect control and ±100 the full control effect; nearly all actives have a fitted effect of over 45% in size
ADP FP counter = counter-screen for RECQ1 inhibitors: ADP displacement | AID 2711 | ADP fluorescence polarization displacement counterscreen | Potency, µM (titrated, usually from 228 µM), without a hit: top-dose activity change, negative = inhibition, hits mostly inhibitors | shares compounds with RECQ1 inh-1 | hit rate 27% among 530; further: on the % scale 0 is the no-effect control and ±100 the full control effect; nearly all actives have a fitted effect of over 45% in size
RECQ1 inh-2 = RECQ1 helicase inhibition confirmed, round 2 | shares compounds with RECQ1 inh-1 | recombinant RECQ1 DNA unwinding, red fluorescence | Potency, µM (top dose mostly 119 µM), without a hit: at the top dose activity, negative = inhibition, most hits filed as inhibitors | hit rate 15% among 1,100 | AID 504841; further: on the % scale 0 is the no-effect control and ±100 the full control effect; nearly all actives have a fitted effect of over 50% in size
* hit, by the source's call; i = inactive; ? = inconclusive; · = no result given; [ ] = another dose, or the depositor's remark. Compounds with a hit are over-represented: about 0.88% of the library has one in this group of screens. Unless noted, the call rests on the fitted dose curve; in most records, active means well fitted curve in the direction sought with a large enough effect; inconclusive means small, poorly fitted or top-dose-only effect, or another doubt; inactive means no such curve, though single readings can be large; an effect the other way counts as inactive or inconclusive. Potency means the concentration at half of the fitted maximal effect.

SMILES | ERG Ets-DNA blk | WRN inhibitor | APE1 inh | KAT2A inh | RECQ1 inh-1 | BLM inh | RECQ1 inh-2 | others
O=C(CC1N=C2c3ccccc3N=C(SCc3ccc(Cl)cc3)N2C1=O)NCc1ccco1 (centres undefined) | 0.6% | -3.5%[11.6 µM] | 13.2% | -8.8% | ? | -13.6% | ?
CS(=O)(=O)N1CCN(c2ccc([N+](=O)[O-])c(NCc3ccc(Cl)cc3)c2)CC1 | -6.4% | ? | 2.0% | -10.2% | 31.6µM* | 15.8µM* | ?
CCOC(=O)c1cnc(-n2nc(C)cc2C)[nH]c1=O | -2.9% | 11.4% | 0.2% | 0.2% | -5.9% | -0.7% | ·
Nc1cc(S(=O)(=O)N2CCOCC2)ccc1N1CCCCC1 | -7.4% | -12.8% | 28.7% | ? | · | · | ·
N#Cc1c(-c2cccc(Cl)c2)no[n+]1[O-] | · | · | -7.2% | · | · | · | ·
CCOc1cccc2cc(-c3nc4sc(C(=O)Nc5ccc(C)cc5)c(C)c4c(=O)[nH]3)c(=O)oc12 | 5.8% | · | · | -0.2% | · | -2.6% | ·
COc1cccc(/C=N/Nc2nc3ccccc3n3cnnc23)c1O | 0.0% | ? | 1.5% | 0.3% | 5.01µM* | -11.1% | · | RECQ1 conf=-4.7%[114 µM]
O=C(O)CSc1ncnc2nc[nH]c12 | 9.4% | -4.2% | -1.6% | -2.7% | 2.0% | -3.2% | ·
CCOC(=O)Nc1sc2c(c1C(N)=O)CCC(C)C2 (centres undefined) | 9.7% | -3.2% | 15.6% | -4.3% | -4.5% | -5.8% | ·
COc1ccc(C(=O)N/C(=C\c2cn(S(=O)(=O)N(C)C)c3ccccc23)C(=O)N2CCOCC2)cc1 | 7.5% | -6.6% | 61.1% | -5.6% | · | -2.9% | ·
Cc1ccccc1/C=C1\SC(=S)N(/N=C/c2cc([N+](=O)[O-])ccc2O)C1=O | -3.3% | -22.2%[11.6 µM] | 6.6% | ? | -4.5% | -12.5% | ·
O=C(CSc1ccc(Cl)cc1)Nc1ccc(-c2nc3ccccc3[nH]2)cc1 | -4.1% | -27.4% | -6.1% | -5.7% | 28.2µM* | -10.7% | -28.0%
CCN1/C(=C/c2ccc3cc(C)ccc3[n+]2CC)Sc2ccccc21 | 99.8% | ? | -10.7% | -17.6% | ? | 4.6% | ·
COC1=C(Nc2ccccc2)C(=O)c2ccccc2C1=O | -7.1% | -3.5% | 6.8% | 0.1% | -1.6% | -10.6% | ·
O=C(O)[C@H](Cc1c[nH]c2ccccc12)N1C(=O)C2=CCCC=C2C1=O | · | · | 26.2% | -8.3% | -7.4% | 1.6% | ·
Cc1cc(C)cc(C(=O)NCC(=O)OCC(=O)N2c3ccccc3NC(=O)C2(C)C)c1 | -4.3% | -2.8% | ? | -6.7% | ? | -25.4% | -22.6%
CCC(/C=C1\Sc2ccc(OC)cc2N1CCO)=C\c1sc2ccc(OC)cc2[n+]1CCO | ? | 50.1µM* | ? | ? | 12.6µM* | ? | 44.7µM*
Cc1cnc(CNc2nc(-c3ccccc3C(F)(F)F)nc3ccccc23)cn1 | · | · | -6.3% | -12.0% | i | 3.1% | ·
COc1ccc(Cn2c(O)c(C=Nc3ccccc3C(=O)O)c3ccccc3c2=O)cc1 | 3.5% | ? | -9.4% | ? | -9.5% | ? | ·
Cc1coc2c1C(=O)C(=O)c1c-2ccc2c(C)cccc12 | 1.9% | -36.0% | -3.6% | -23.7% | i | ? | ·
